# Measurements taken from paper PMC4336329 (PLoS ONE, 2015).
# The whole screen tested about 310,000 compounds, of which about 2,200 (0.71%) showed an effect of 50% or more. Effects have a minus sign here. For the sample, strong results were picked, then their nearest neighbours and some compounds at random.
# Molecular target: human ether-à-go-go-related gene (hERG) potassium channel (human, UniProt Q12809)
# Assay: primary screen, population patch clamp on CHO cells stably expressing hERG; higher = less effect of the substance
# Sequence of human ether-à-go-go-related gene (hERG) potassium channel (Q12809 whole entry, looked up): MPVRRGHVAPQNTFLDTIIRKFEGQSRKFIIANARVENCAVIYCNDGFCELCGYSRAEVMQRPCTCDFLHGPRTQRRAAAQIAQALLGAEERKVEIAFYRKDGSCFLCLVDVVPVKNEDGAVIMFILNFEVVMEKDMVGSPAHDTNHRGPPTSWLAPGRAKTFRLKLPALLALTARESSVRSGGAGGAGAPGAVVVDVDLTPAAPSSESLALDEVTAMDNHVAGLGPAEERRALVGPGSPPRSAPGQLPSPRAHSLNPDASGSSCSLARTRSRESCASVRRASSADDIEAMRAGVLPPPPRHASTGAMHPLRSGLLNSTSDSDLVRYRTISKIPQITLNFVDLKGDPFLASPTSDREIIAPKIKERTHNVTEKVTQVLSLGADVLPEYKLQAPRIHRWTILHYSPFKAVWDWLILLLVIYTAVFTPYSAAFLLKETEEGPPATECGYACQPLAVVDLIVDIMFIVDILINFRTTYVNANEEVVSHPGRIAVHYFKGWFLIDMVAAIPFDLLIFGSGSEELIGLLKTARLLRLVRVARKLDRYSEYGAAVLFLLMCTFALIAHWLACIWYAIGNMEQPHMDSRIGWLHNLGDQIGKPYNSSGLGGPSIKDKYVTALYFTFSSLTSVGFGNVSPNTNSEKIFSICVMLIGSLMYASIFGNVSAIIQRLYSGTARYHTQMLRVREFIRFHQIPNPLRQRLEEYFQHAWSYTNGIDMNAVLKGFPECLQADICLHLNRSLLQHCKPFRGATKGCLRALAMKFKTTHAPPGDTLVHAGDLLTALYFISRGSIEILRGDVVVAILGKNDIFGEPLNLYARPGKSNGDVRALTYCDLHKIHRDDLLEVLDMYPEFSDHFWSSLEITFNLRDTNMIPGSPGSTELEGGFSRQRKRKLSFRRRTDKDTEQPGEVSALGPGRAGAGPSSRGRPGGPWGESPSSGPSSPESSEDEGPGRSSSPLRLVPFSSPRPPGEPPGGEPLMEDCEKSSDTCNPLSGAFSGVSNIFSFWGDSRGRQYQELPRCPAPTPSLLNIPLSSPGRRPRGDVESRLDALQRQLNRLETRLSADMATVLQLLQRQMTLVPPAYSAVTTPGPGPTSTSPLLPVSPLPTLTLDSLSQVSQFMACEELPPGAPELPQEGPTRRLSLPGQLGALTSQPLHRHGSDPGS
row,Structure (SMILES),"hERG current change (%, negative = inhibition) at 1uM [%]"
1,COc1ccc(OC)c(-n2c(CN3CCC(C(N)=O)CC3)nc3ccccc3c2=O)c1,7.22
2,COc1ccccc1NS(=O)(=O)c1cc(NC(=O)C2CC2)ccc1N1CCOCC1,19.5
3,Cc1ccc(S(=O)(=O)N(C)c2ccc(C(=O)Nc3c(C)n(C)n(-c4ccccc4)c3=O)cc2)cc1,4.15
4,Cc1ccc(-n2ncc3c2CC(C)(C)CC3NC(=O)CCn2cncn2)cc1 (stereo not shown),-78.5
5,Cc1ccc(Oc2nc(C(F)(F)F)nc3ccccc23)cc1,6.66
6,COc1ccc(Nc2nc(N)c(C(=O)c3ccc(OC)cc3)s2)cc1,-5.28
7,Cc1c(CN(C)C(=O)/C=C/c2ccc([N+](=O)[O-])cc2)cnn1C,-65.5
8,O=C(CSc1ccc2nnc(-c3ccccn3)n2n1)Nc1cccc(F)c1,-7.83
9,O=C(c1cc(-c2ccc(Cl)cc2)n[nH]1)N1CCN(C(=O)c2ccco2)CC1,-69.3
10,Cl.O=C(Nc1ccc(Br)cn1)c1ccc(Br)s1,13.3
11,O=C(Oc1ccc2ccccc2c1)c1ccco1,-0.657
12,COC(=O)c1ccccc1NC(=S)NC(=O)c1ccc(C)cc1,9.88
13,Fc1ccccc1NC(=S)N1CCOCC1,12.2
14,CCOC(=O)c1cc2[nH]c3ccccc3c2[n+](-c2ccc([N+](=O)[O-])cc2)c1C.[Cl-],-70.6
15,N#Cc1nc(COc2ccc(Cl)cc2)oc1N1CCCC1,-2.53
16,COC(=O)c1ccc(/C=N/NC(=O)C2CC(=O)N(c3ccc(F)cc3)C2)cc1 (stereo not shown),16.8
17,O=C(CNC(=O)/C(=C/c1ccccc1)NC(=O)c1ccc(Br)cc1)OCc1ccccc1,2.24
18,C=CCON/C(CCC)=C1\C(=O)CC(C)(C)CC1=NC,18.6
19,CC1CCCN(CCCNC(=O)c2cn(C)c3ccc(S(=O)(=O)N(C)C4CCCCC4)cc3c2=O)C1 (stereo not shown),-13.2
20,COc1cc(Cl)nn(-c2ccccc2)c1=O,13.3
21,OCC1(CCOc2ccccc2)CCN(Cc2cn[nH]c2-c2ccccc2)CC1,-68.3
22,CCO/C=C/C(O)(CNC(=O)COc1ccccc1F)C(F)(F)F (stereo not shown),19.8

row,Structure (SMILES),"hERG current change (%, negative = inhibition) at 1uM [%]"
1,c1ccc2c(N3CCCC3)nc(-c3ccncc3)nc2c1,1.09
2,O=C(c1ccc(C(F)(F)F)cc1)C1CCCN(Cc2cccn2-c2ncccn2)C1 (stereo not shown),-88
3,COc1ccc(CN2CCC(c3nc4ccc(Cl)cc4[nH]3)CC2)cc1,-84
4,COc1ccc(OCC(O)CN2CCN(Cc3ccc4c(c3)OCO4)CC2)cc1.Cl (stereo not shown),-9.87
5,COc1ccccc1-n1cnc(N)c1C(C)=O,6.83
6,O=C(/C=C/c1cccc([N+](=O)[O-])c1)N1CCN(Cc2ccccc2)CC1,-20.3
7,COc1ccc(CCNCc2cc3ccc(C)cc3[nH]c2=O)cc1OC,-53.5
8,O=C(CSc1nc2c(sc3ccccc32)c(=O)n1CCCN1CCOCC1)NCC1CCCO1 (stereo not shown),2.38
9,Cc1cccc(NC(=O)C2CCN(S(=O)(=O)c3cccs3)CC2)n1,2.08
10,O=C(CN(C(=O)c1csnn1)c1ccccc1C(F)(F)F)NC1CCCCC1,14.5
11,O=C(CCC(=O)Nc1ccccc1)NNC(=O)CCc1ccccc1,13.6
12,CC(C)(C)C(=O)Nc1ccc2oc(-c3cc(F)c(F)cc3Cl)nc2c1,15.8
13,C/C(=N\Nc1nc2ccccc2[nH]1)c1ccccn1,-55.5
14,O=C(O)c1cn(Cc2ccccc2)c2ccccc2c1=O,-43.6
15,CCN1CCN(c2ccc(NC(=O)c3ccc(F)cc3)cc2Cl)CC1,-66.8
16,COC(=O)c1ccc(CN2CCCC(C(=O)c3cc(F)ccc3OC)C2)cc1 (stereo not shown),-8.3
17,OC(CN1CCN(c2ncc(C(F)(F)F)cc2Cl)CC1)c1ccccc1 (stereo not shown),1.4
18,CSCCC(NC(=O)c1ccccc1)C(=O)NC1CCCC1 (stereo not shown),4.81
19,CCC12CCCN3CCc4c(n(c5ccccc45)C(O)(C(=O)OC)C1)C32 (stereo not shown),-2.18
20,Cc1ccc(CNC(=O)c2nn(C)c(C)c2[N+](=O)[O-])cc1,5.74
21,O=C(c1ccc2c(c1)OCCO2)N1CCN(c2ccc([N+](=O)[O-])cc2)CC1,1.16
